Assay results from ChEMBL document CHEMBL3988442, “University of Dundee, Small-Polar-MMV Screening Library” (2021).
For some of these results: Entries with a potency or affinity are not part of this list.

Tests used:
Set-up in all cases: scale not given: direction of the effect not stated beside the values
[1] = target: Protein translocase subunit SecA (Escherichia coli (strain K12)) (UniProt P10408); assay: Assay to Identify E. coli SecA ATPase Inhibitors; format: functional; details: 30 µM
[2] = target: T1, Ubiquitin-activating enzyme e1, putative (Leishmania donovani (strain BPK282A1)) (UniProt E9BSI1); assay: Leishmania donovani Ubiquitin Activating Enzyme (LdE1); format: functional; details: 30 µM
T1 sequence (whole entry): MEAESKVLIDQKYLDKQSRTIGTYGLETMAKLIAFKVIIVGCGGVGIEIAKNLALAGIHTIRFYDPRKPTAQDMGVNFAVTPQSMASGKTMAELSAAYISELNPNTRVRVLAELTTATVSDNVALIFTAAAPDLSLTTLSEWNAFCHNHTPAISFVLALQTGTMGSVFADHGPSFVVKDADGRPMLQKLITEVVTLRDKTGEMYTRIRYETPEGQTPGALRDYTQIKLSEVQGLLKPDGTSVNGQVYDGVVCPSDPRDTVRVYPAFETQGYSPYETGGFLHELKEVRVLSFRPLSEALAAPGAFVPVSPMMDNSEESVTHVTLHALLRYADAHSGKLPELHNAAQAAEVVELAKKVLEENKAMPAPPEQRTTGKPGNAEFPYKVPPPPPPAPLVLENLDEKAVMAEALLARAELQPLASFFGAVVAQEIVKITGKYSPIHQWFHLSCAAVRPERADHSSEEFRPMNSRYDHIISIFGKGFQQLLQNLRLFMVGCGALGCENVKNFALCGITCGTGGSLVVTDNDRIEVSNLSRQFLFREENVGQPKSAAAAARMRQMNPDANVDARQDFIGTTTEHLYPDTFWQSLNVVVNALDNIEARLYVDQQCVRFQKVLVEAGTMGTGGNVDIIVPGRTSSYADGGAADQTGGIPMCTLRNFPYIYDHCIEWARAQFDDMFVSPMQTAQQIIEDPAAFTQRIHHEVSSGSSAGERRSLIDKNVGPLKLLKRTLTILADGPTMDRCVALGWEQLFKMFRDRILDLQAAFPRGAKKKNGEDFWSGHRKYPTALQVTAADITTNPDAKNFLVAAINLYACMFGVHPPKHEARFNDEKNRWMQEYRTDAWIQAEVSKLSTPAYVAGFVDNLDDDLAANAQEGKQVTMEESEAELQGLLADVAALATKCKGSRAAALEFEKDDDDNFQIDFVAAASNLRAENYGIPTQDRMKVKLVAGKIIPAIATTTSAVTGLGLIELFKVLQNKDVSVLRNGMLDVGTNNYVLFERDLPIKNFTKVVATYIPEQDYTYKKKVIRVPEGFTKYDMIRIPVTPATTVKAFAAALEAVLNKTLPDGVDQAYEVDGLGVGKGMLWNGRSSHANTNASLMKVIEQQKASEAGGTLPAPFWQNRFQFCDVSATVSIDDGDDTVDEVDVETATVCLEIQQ

[3] = target: AMP-activated protein kinase, AMPK (Homo sapiens) (UniProt P54646+O43741+P54619+Q9UGJ0+Q9Y478+Q13131+Q9UGI9); assay: AMP-dependent Kinase enzyme assay. An in vitro enzyme assay that detects ADP turnover that is directly proportional to AMPK activity. This uses naive AMPK that is activated during the assay with MK-8722; format: functional; details: 30 µM
[4] = target: Sialic acid-binding Ig-like lectin 9 (Homo sapiens) (UniProt Q9Y336); assay: Hs-Siglec9 ALPHAscreen SOP 20170721; details: 10 µM
[5] = tested on: Trypanosoma cruzi; assay: Trypanosoma cruzi phosphomannomutase and mannose-1-phosphate guanylyltransferase assay; format: functional; details: 10 µM
[6] = target: T2, Arginase-2, mitochondrial (Homo sapiens) (UniProt P78540); assay: in vitro enzyme assay to detect the production of urea directly proportional to the activity of Arginase II; format: functional; details: 33.3 µM; further: in the data most compounds retested in dose-response had high values
T2 sequence (whole entry): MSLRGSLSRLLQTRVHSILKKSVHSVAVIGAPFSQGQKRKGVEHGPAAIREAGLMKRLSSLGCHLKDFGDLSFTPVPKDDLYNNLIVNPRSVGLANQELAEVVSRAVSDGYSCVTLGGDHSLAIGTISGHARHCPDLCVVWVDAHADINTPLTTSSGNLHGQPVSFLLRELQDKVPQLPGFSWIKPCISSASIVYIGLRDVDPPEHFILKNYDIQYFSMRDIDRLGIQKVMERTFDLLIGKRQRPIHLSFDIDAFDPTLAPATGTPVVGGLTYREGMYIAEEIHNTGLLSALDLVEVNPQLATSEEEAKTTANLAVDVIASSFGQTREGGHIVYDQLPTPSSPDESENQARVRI

[7] = target: T3, Proteasome subunit beta (Trypanosoma cruzi) (UniProt O96673); assay: Trypanosoma cruzi proteasome chymotrypsin-like activity (TcProtChymo) assay.; further: in the data most compounds retested in dose-response had high values; format: functional; details: 9.37 µM
T3 sequence (whole entry): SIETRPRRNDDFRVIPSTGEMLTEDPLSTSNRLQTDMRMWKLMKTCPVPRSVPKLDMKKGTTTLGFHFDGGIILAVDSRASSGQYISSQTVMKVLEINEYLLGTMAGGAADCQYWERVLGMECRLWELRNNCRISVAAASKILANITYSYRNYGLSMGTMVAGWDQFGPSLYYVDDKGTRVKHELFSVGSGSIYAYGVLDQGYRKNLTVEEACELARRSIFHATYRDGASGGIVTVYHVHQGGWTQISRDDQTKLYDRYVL

[8] = organism: Homo sapiens; assay: To identify inhibition of the IFN signalling (Jak-Stat) pathway via expression of an eGFP reporter gene under the control of an IFN-stimulated response element (ISRE) containing MxA promoter.; format: functional; details: 30 µM
[9] = target: T4, Tyrosyl-tRNA synthetase, putative (Trypanosoma cruzi (strain CL Brener)) (UniProt Q4DSP6); assay: Trypanosoma cruzi tyrosyl tRNA synthetase (TcYRS) _High Tyrosine SOP; format: functional; details: 30 µM; further: in the data most compounds retested in dose-response had high values
T4 sequence (whole entry): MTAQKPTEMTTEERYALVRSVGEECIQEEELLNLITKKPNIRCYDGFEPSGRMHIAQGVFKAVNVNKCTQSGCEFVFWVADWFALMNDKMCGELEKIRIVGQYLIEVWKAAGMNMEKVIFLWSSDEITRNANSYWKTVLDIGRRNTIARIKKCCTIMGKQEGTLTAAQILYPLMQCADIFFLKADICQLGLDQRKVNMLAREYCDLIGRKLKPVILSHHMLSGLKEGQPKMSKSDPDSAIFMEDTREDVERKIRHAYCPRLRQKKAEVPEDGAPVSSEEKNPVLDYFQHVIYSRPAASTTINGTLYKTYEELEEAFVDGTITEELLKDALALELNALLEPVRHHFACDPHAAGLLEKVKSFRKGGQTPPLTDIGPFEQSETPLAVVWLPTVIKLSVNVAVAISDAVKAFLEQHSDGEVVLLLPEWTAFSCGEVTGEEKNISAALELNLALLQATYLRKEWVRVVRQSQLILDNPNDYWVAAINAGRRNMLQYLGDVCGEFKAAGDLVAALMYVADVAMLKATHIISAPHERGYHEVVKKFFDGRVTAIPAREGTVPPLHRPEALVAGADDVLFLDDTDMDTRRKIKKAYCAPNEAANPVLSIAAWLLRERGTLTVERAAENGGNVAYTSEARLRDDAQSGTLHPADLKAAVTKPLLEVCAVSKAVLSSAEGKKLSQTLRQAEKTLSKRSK

[10] = target: T4, Tyrosyl-tRNA synthetase, putative (Trypanosoma cruzi (strain CL Brener)); assay: Trypanosoma cruzi tyrosyl tRNA synthetase (TcYRS) SOP; format: functional; details: 30 µM
[11] = target: Chromo domain-containing protein 1 (Saccharomyces cerevisiae (strain ATCC 204508 / S288c) (Baker's yeast)) (UniProt P32657); assay: ScCHD-1 Enzyme Inhibition Assay; format: functional; details: 30 µM; further: in the data most compounds retested in dose-response had high values
Chromo domain-containing protein 1 (Saccharomyces cerevisiae (strain ATCC 204508 / S288c) (Baker's yeast)), sequence (P32657 whole entry, the tested form may be a part): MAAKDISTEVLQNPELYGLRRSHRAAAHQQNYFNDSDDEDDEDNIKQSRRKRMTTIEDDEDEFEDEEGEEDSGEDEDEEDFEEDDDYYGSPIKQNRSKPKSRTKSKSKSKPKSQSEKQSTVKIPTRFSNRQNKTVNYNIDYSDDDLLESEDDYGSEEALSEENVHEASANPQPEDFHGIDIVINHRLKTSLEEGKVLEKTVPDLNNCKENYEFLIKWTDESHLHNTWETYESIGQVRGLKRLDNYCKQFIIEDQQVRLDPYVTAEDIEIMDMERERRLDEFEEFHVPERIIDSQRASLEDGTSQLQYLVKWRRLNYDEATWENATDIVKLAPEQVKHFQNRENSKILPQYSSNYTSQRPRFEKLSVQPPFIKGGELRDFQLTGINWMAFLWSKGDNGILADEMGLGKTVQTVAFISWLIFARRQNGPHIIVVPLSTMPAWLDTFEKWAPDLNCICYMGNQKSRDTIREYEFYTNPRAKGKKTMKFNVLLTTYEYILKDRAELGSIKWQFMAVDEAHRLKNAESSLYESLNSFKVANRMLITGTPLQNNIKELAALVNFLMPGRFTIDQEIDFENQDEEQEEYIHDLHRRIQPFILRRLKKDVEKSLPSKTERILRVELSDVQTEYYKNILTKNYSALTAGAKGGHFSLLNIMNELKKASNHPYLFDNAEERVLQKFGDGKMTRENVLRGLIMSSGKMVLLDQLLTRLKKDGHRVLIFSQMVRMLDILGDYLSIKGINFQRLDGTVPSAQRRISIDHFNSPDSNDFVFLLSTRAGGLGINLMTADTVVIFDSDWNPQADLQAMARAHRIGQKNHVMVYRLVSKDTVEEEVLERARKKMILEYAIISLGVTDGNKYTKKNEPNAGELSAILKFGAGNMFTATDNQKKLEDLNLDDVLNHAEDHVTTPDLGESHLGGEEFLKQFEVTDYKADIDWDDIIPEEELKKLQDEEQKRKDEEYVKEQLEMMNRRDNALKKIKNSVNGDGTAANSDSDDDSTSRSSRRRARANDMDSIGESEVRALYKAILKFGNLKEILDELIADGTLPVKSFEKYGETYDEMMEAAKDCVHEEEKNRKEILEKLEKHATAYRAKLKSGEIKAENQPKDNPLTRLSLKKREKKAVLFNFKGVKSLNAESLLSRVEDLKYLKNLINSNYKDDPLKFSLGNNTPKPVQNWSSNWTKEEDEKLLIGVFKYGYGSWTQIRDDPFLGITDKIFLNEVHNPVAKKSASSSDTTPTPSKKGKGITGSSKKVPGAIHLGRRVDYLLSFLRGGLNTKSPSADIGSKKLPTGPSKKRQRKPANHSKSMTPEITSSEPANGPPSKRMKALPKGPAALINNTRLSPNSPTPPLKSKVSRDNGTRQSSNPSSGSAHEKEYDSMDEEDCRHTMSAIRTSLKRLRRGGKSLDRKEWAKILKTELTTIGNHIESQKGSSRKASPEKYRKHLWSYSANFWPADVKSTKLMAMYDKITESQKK

Protein translocase subunit SecA (Escherichia coli (strain K12)), sequence (P10408 whole entry): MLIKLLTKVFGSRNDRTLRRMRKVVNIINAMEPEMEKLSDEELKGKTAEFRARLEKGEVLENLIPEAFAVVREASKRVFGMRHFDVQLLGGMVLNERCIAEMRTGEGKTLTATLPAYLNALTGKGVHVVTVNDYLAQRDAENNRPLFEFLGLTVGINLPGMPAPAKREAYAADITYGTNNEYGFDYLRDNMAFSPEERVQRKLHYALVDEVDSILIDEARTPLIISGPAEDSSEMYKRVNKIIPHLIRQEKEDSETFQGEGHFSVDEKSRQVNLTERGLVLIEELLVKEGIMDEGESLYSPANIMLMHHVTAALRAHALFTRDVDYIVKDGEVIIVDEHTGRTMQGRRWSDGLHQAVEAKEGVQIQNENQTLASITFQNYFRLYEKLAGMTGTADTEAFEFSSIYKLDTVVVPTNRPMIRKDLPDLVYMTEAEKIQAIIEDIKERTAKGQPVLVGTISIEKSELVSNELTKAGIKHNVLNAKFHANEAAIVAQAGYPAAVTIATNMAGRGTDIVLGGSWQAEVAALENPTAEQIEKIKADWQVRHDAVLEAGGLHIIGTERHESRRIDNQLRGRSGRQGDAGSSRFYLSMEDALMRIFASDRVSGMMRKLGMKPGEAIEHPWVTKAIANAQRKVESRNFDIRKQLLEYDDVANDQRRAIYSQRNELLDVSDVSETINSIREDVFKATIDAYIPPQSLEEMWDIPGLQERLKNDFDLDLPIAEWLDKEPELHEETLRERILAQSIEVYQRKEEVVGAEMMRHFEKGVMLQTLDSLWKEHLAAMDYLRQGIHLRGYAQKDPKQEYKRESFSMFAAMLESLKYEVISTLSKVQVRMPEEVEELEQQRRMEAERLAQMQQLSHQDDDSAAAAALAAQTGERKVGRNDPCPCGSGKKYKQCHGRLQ
Sialic acid-binding Ig-like lectin 9 (Homo sapiens), sequence (Q9Y336 whole entry): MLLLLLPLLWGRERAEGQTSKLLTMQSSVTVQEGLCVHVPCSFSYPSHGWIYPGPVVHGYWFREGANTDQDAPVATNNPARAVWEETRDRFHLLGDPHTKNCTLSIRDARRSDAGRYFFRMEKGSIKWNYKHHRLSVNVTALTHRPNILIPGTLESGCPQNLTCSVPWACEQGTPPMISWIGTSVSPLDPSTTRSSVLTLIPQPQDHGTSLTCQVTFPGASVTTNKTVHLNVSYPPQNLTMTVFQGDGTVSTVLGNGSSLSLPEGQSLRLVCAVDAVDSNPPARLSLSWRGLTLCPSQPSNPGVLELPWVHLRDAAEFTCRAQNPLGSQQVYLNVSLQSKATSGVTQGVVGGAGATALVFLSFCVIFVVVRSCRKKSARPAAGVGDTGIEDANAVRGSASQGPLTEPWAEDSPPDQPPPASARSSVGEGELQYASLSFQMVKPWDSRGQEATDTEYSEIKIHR

SMILES	Percent Effect [1]	Percent Effect [2]	Percent Effect [3]	Percent Effect [4]	Percent Effect [5]	Percent Effect [6]	Percent Effect [7]	Percent Effect [8]	Percent Effect [9]	Percent Effect [10]	Percent Effect [11]
O=C(Nc1ccc(F)cc1)N1C[C@H]2CC[C@@H]1CN(Cc1cccnc1)C2	-3.11%	11%	4.71%	-2.61%	-2.15%	4.54%	13.3%	9.03%	10.8%	20%	-5.73%
CCC1=N[C@@]2(CC[C@@H]3CN(S(=O)(=O)N(C)C)C[C@@H]32)C(=O)N1CC(C)C	-1.28%	10.4%	-3.92%	6.82%	-2.07%	3.23%	-0.696%	-7.21%	5.29%	11.5%	-6.8%
c1ccc(CCN2CCN(c3ccc4nncn4n3)CC2)nc1	-3.09%	5.2%	9.47%	7.22%	-4.49%	3.56%	3.72%	21.7%	2.91%	7.32%	-0.331%
CC(=O)N1CCCCC1c1nc(N)ncc1-c1ccccc1 (configuration not stated)	-3.36%	13.3%	9.28%	-4.89%	5.32%	19.8%	6.78%	8.42%	6.38%	14.1%	-3.68%
O=C(CCc1cc2n(n1)CCCN(C(=O)c1cccnc1)C2)NC1CC1	-2.13%	4.17%	-1.68%	-4.93%	-3.21%	-2.21%	10.7%	4.24%	0%	7.69%	-2.05%
CC1CN(C(=O)NCCCn2cncn2)CCO1 (configuration not stated)	-2.77%	7.89%	1.46%	3.56%	-2.82%	5.75%	2.84%	-1.05%	5.39%	7.32%	-1.67%
Cc1nc(C2CCCN(C(=O)c3ccc(N4CCCC4)nc3)C2)no1 (configuration not stated)	-3.94%	3.8%	7.78%	4.58%	3.18%	-8.39%	1.37%	13.9%	4.17%	12.7%	-26.5%
CN(CCCNc1cc(N2CCCC2CO)ncn1)S(C)(=O)=O (configuration not stated)	-2.02%	8.22%	-20.8%	7.67%	-1.96%	1.82%	16.3%	8.58%	2.15%	7.5%	-5.59%
O=C(CCc1cccnc1)N(Cc1ccsc1)CC1CCCO1 (configuration not stated)	-1.63%	-2.7%	-0.366%	-2.41%	1.93%	1.91%	10.3%	-6.2%	1.59%	7.32%	-3.52%
CS(=O)(=O)N1CCC(C(=O)NC(Cc2ccsc2)c2ccccn2)CC1 (configuration not stated)	-4.27%	6.76%	8.49%	4.61%	2.17%	1.16%	4.84%	13.2%	5.38%	9.09%	-8.15%
Cc1c(NC(=O)NCC(C)N2CCOCC2)cccc1OC(F)F (configuration not stated)	-4.46%	8.11%	0.188%	0.607%	0.391%	2.5%	8.03%	-7.17%	14.8%	-3.66%	-5.4%
O=C(NCc1csc(Br)c1)c1ccc(=O)[nH]n1	-0.0216%	6.33%	0.358%	-1.84%	-3.18%	4.95%	6.86%	13.1%	4.17%	-10.1%	-8.89%
CS(=O)(=O)NCCCNC(=O)c1cccc(-n2cccc2)c1	-5.41%	15.8%	0.491%	-5%	2.04%	1.18%	15.8%	1.58%	1.06%	13%	-6.62%
CCc1nc2n(n1)CC(NCc1noc(-c3ccccc3)n1)CC2 (configuration not stated)	-5.91%	5.26%	-5.76%	10.4%	9.06%	2.52%	-2.28%	-13.2%	3.45%	16.1%	-6.43%
NS(=O)(=O)c1ccc(NC(=O)CSc2ccc3c(c2)CCC3)cc1	-2.43%	-2.7%	2.08%	-4.31%	-4.69%	-21.2%	13.1%	6.93%	1.98%	-13.4%	17.3%
CC(c1ccc(F)c(F)c1)N1CCN(Cc2nccn2C)CC1 (configuration not stated)	0.457%	20.8%	-8.62%	5.23%	-7.68%	5.69%	8.62%	40.9%	-5.83%	-2.44%	-9.27%
Cc1nn(C)c(C)c1CC(=O)N1CCCC(n2cccn2)C1 (configuration not stated)	-2.93%	-5.26%	-2.25%	-1.17%	6.26%	-5.4%	2.12%	-14.2%	3.45%	3.7%	0.321%
